PLK1 PBD block: qHTS for Inhibitors of PLK1-PDB (polo-like kinase 1 - polo-box domain): Primary Screen | Serine/threonine-protein kinase PLK1 (Homo sapiens), P53350 | Plk1 PBD binding of FITC phosphopeptide, fluorescence polarization | Potency, µM, inactives show max response, negative = inhibition, actives largely listed as inhibitors | 2.8% of 360,000 active; note: series mostly up to about 57 µM; nearly all actives have a fitted effect of over 65% in size
TDP1 inh: qHTS Assay for Inhibitors of Tyrosyl-DNA Phosphodiesterase (TDP1); Tyrosyl-DNA phosphodiesterase 1 (Homo sapiens), Q9NUW8; 0.28% of 350,000 active; recombinant TDP1, AlphaScreen DNA substrate cleavage; AID 485290, 2010; Potency, µM (highest dose often 130 µM), inactives show at the top dose activity change, negative = inhibition, hits mostly inhibitors; note: nearly all actives have a fitted effect of over 40% in size
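Tdp1 1 nM final; 15 min RT w/ cpd; substrate 15 nM, 5 min; beads 10 ug/ml, 10 min; AlphaScreen read. Neg ctrl: no enzyme.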
DT40 TDP1 CPT: qHTS for Inhibitors of human tyrosyl-DNA phosphodiesterase 1 (TDP1): qHTS in cells in presence of CPT. 12% of 420,000 active. Potency, µM (doses to about 46.2 µM), without a hit: at the highest dose activity change, negative = growth inhibition, hits mostly inhibitors. chicken DT40 Tdp1-/-;hTDP1 cells + 20 nM CPT, ATP luminescence, 48 h. AID 686979, 2013; note: nearly all actives have a fitted effect of over 55% in size
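Chicken DT40 Tdp1-/- cells complemented with human TDP1, 400 cells/well, exposed to compounds plus 20 nM camptothecin for at least 48 h at 37 C; viability read as ATP content by CellTiter-Glo luminescence.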
VDR inhibitor: Inhibitors of the vitamin D receptor (VDR): qHTS. Potency, µM, inactives show max response, negative = inhibition, hits mostly inhibitors. 0.93% of 400,000 active. Vitamin D3 receptor (Homo sapiens), P11473. VDR-SRC2-3 peptide fluorescence polarization, 2 h
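FP read-out; VDR + SRC2-3 coactivator peptide; 23 nl compound by pintool; 2 h RT incubation; reagents held at 4 deg C, protected from light.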
DT40 TDP1 no CPT: qHTS for Inhibitors of human tyrosyl-DNA phosphodiesterase 1 (TDP1): qHTS in cells in absence of CPT; 15% of 420,000 active; Potency, µM (highest dose often 46.2 µM), without a hit: at the top dose activity change, negative = growth inhibition, usual class: inhibitors; DT40 Tdp1-/- hTDP1 cells, no CPT, ATP luminescence, 48 h; AID 686978, 2013; note: nearly all actives have a fitted effect of over 55% in size
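Readout: luminescence from CellTiter-Glo after 30 min in the dark at RT. Cells: DT40 Tdp1-/- with stable hTDP1, 400/well. Exposure: compounds alone, ≥48 hr, 37 °C.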
KAT2A inh: qHTS Assay for Inhibitors of GCN5L2 | GCN5L2 HAT assay, ThioGlo1 CoA-SH fluorescence | Potency, µM (series often up to 58.9 µM), for the others: at the top dose activity change, negative = inhibition, most hits filed as inhibitors | 0.21% of 390,000 active | AID 504327, 2011
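qHTS, 1536-well. 20nM enzyme, pH 7.5 HEPES/EDTA/Tween-20 buffer; 15 min compound preinc., RT. Start: 75uM H3(1-25), 70uM AcCoA, 50uM ThioGlo1. Read Ex340/Em540 at t=0 (autofluorescence flag) and t=20 min.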
* hit, by the source's call; ? = inconclusive; nt = no result shown; [ ] = remark or other dose. The list is not random: actives were taken first. Their share in the collection is about 18%. Calls come from the whole dose curve; as a rule, active = well fitted curve in the direction sought with a large enough effect; inconclusive = small, poorly fitted or top-dose-only effect, or another doubt; inactive = no such curve, though single readings can be large; an effect the other way counts as inactive or inconclusive. % is set by controls: 0 for no effect and ±100 for the full control effect; potency is the fitted concentration of half-maximal effect.

SMILES	PLK1 PBD block	TDP1 inh	DT40 TDP1 CPT	VDR inhibitor	DT40 TDP1 no CPT	KAT2A inh
CC(CCc1ccccc1)NC(=O)C1CCN(S(=O)(=O)c2ccc(F)cc2)CC1 (stereo unspecified)	-5%	1%	-13%	-3%	-7%	-13%
Cn1c(SCC(=O)N2CCCc3ccccc32)ncc(C(=O)Nc2ccccc2)c1=O	nt	3%	-12%	10%	0%	-3%
CN(C)S(=O)(=O)N1CCC(n2c(C(F)(F)F)nc3cccnc32)CC1	nt	3%	?	8%	-4%	7%
O=C(COC(=O)COc1ccc(Br)cc1)NC1CCS(=O)(=O)C1 (stereo unspecified)	-3%	nt	2%	nt	1%	nt
COC(=O)C1CCN(C(=O)COC(=O)c2cc(-c3cccs3)nn2-c2ccccc2)CC1	0%	nt	-22%	-10%	-16%	-1%
Cc1ccc(CN2CCN(C(=O)c3cccc4ccccc34)CC2)cc1	4%	nt	?	14%	23µM*	-4%
CN(Cc1ccccc1)C(=O)[C@@H]1CCCN1C(=O)OC(C)(C)C	-14%	nt	-4%	nt	-13%	nt
Cc1ccsc1C(=O)N1CCCC(C)(C(=O)NS(=O)(=O)C2CC2)C1 (stereo unspecified)	5%	nt	-55%	nt	?	nt
CCOc1ccc(N(CC(=O)Nc2ccc3c(c2)OCO3)S(=O)(=O)c2ccccc2)cc1	nt	0%[12.3 µM]	?	7%	?	-12%
Cc1ccsc1C1C=C(c2cccc(Br)c2)Nc2ncnn21 (stereo unspecified)	-29%	5%	?	-5%	?	-13%
CC[C@H](C)[C@H](N)C(=O)N[C@H](C(=O)N[C@@H](CO)C(=O)N[C@@H](C)C(=O)N[C@H](C(=O)N[C@H](C(=O)NCC(=O)N[C@H](C(=O)N[C@@H](CC(C)C)C(=O)O)[C@@H](C)CC)C(C)C)C(C)C)[C@@H](C)CC	nt	8%	nt	2%	nt	-3%
OC(COc1ccc(-c2ccccc2)cc1)CN1CCCCC1 (stereo unspecified)	-9%	nt	?	nt	26µM*	nt
CC(C)n1cnc2c(Nc3ccc(C(=O)O)cc3)nc(Cl)nc21	-21%	2%	-19%	-21%	0%	-24%
O=C(CCCN1C(=O)NC2(CCCC2)C1=O)NCc1ccccc1	1%	0%[56.1 µM]	0%	-9%	1%	-5%
O=C(CSc1ccccc1C(=O)N1CCN(c2ccc([N+](=O)[O-])cc2)CC1)N1CCCC1	-21%	1%	12µM*	-9%	15µM*	-8%
C[C@H](CO)N1C[C@H](C)[C@@H](CN(C)Cc2ccc(C(=O)Nc3ccccc3N)cc2)Oc2c(NC(=O)C3CCCCC3)cccc2C1=O	-1%	5%	15µM*	-12%	15µM*	-3%
Cc1cc(N2CCN(S(=O)(=O)c3ccc4ccccc4c3)CC2)n2ncnc2n1	-5%	3%	?	-6%	?	0%
N#CCCn1c(=O)c(-c2ccc(Cl)cc2)nc2cnc(Nc3ccccc3)nc21	nt	nt	?	0%	-5%	-28%
COc1ccc(NC(=O)CN2C(=O)c3cccnc3Sc3ccccc32)cc1OC	nt	7%	?	9%	16µM*	-2%
CCCC[C@@H]1CCCO[C@@](C(=O)NCC2CC2)(C(F)(F)F)C1	nt	6%	nt	-18%	nt	nt
COc1cccc(-c2cc3nc(-c4ccccc4)cc(N4CCCC(O)C4)n3n2)c1 (stereo unspecified)	-10%	-5%	?	2%	?	-10%
CC(=O)N1CCc2c(sc3nc(SCC(C)C)n(-c4ccc(C)c(Cl)c4)c(=O)c23)C1	nt	12%	23µM*	-3%	?	-12%
Cc1cc2oc(C(=O)Nc3ccc(S(=O)(=O)N4CCC(C)CC4)cc3)cc(=O)c2cc1C	nt	9%	-3%	-1%	-8%	-2%
CCCCC1Cc2[nH]c(=S)[nH]c(=O)c2C(c2ccc3ccccc3c2)O1 (stereo unspecified)	-14%	nt	?	nt	?	nt
O=C(O)/C=C/C(=O)N1CCN(c2ccccc2F)CC1	?	0%	-1%	-1%	-22%	-1%
O=C(c1cccc(C(=O)N2CCN(c3ccccc3)CC2)c1)N1CCN(c2ccccc2)CC1	-7%	7%	?	-7%	15µM*	-3%

Screening results: PubChem, National Center for Advancing Translational Sciences (NCATS)
